This is a sample that favours compounds with a hit; in the whole collection about 32% have one here.
CYP2C9 inhib – human CYP2C9 inhibition | inhibition, % at 5 µM | CYP2C9 Supersomes, luciferin-H conversion, luminescence | hit rate 20% among 96,000 | AID 777;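 active = blocking of liver enzyme CYP2C9 beyond about 50% at 5 µM, limit read from the data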
Target sequence (P11712 whole entry, looked up): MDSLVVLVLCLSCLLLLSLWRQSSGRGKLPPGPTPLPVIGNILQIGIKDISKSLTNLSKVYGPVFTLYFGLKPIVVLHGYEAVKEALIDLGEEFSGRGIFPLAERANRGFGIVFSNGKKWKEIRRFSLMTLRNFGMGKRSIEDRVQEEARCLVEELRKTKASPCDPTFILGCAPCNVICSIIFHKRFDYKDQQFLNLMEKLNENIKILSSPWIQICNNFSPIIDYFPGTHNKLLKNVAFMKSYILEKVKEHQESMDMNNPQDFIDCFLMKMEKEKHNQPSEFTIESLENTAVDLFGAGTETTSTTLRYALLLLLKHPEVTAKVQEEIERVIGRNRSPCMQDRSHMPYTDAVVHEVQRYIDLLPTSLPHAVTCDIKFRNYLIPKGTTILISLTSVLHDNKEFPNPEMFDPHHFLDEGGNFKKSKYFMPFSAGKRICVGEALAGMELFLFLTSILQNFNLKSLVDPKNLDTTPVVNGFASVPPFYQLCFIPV
PostGolgi ctrl – inhibits growth of the yeast control strain | hit rate 5% among 98,000 | AID 738 | inhibition, % at 10 µM | efflux-deficient yeast background strain, growth absorbance A615, 16 h
CYP2C9 activ – activators of human CYP2C9; AID 1024; activation factor at 5 µM; recombinant CYP2C9, luciferin-H conversion, luminescence; stronger effect = higher value; factor 1 = untreated enzyme, 0 = blocked; P11712; hit rate 1.4% among 96,000;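 active = activation factor of 2 or more for CYP2C9 at a 5 µM dose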;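 also: 0 = sulfaphenazole-blocked wells and 1 = vehicle-only wells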
CYP2C19 inhib – blocks human cytochrome P450 2C19; hit rate 21% among 96,000; CYP2C19 Supersomes, luciferin-H EGE luminescence, 30 min; P33261; AID 778; inhibition, % at 5 µM;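 active = CYP2C19 inhibition above a set limit at 5 µM in the primary screen, cut at about 50% in these data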;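 also: plate controls were negative control wells for no effect and 2.5 mM tranylcypromine positive control for full effect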
PostGolgi yeast – growth inhibition of a yeast mutant, post-Golgi transport screen. inhibition, % at 10 µM. hit rate 0.9% among 98,000. post-Golgi transport phenotypic cell assay;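 also: yeast cells grown in 1536-well plates; yeast grown about 18 h at 30C before absorbance read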
CYP2C19 activ – cytochrome P450 2C19 (human) activation; P33261; AID 1025; 96,000 tested, under 10 active; activation factor at 5 µM; recombinant CYP2C19, luciferin-H EGE luminescence; stronger effect = higher value; 0 = fully inhibited enzyme, 1 = untreated enzyme;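 active = activation factor of at least 2 at 5 µM in the primary screen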;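 also: 0 = wells with 2.5 mM tranylcypromine and 1 = vehicle-only wells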
An asterisk follows results filed as active; / = no result shown. Rule as the data show it, unless noted: active = inhibition above about 30%; inactive = the rest.

SMILES	CYP2C9 inhib	PostGolgi ctrl	CYP2C9 activ	CYP2C19 inhib	PostGolgi yeast	CYP2C19 activ
Cc1c(C(=O)N2CCN(S(C)(=O)=O)CC2)oc2ccccc12	1	34*	1	91*	-8	0.1
O=C(OC(C(=O)NC1CCCC1)c1ccccn1)c1cccs1 (stereo not given)	0	-2	1	6	-5	0.9
O=C(c1ccc2c3c(cccc13)C(=O)N(O)C2=O)N1CCCCC1	-15	-1	1.2	-13	-2	1.1
CC(=O)Nc1cc(S(=O)(=O)Nc2ccc(C)cc2)c(C)cc1C	19	4	0.8	13	0	0.9
CCOC(=O)c1ccc(NC(=O)NC(C)C2CCCO2)cc1 (stereo not given)	10	-4	0.9	-7	-2	1.1
Cc1cccc(N/C=C/C(=C(C#N)C#N)N(C)C)c1	87*	-9	0.1	76*	-15	0.2
COc1ccc(N(CC(=O)N2CCN(c3ccccc3)CC2)S(=O)(=O)c2c(C)noc2C)cc1	14	9	0.9	65*	-7	0.4
CC(=O)NS(=O)(=O)c1cccnc1Nc1ccc(Cl)c(Cl)c1	71*	3	0.3	4	10	1
Cc1cc(C)n(-c2cc(-c3ccccc3)nc(C)n2)n1	22	18	0.8	22	17	0.8
Cc1cc(C)cc(NC(=O)CSc2nnc(-c3ccccc3)n2N)c1	-3	10	1	7	15	0.9
O=C(NCc1ccc2c(c1)OCO2)c1ccc(=O)[nH]c1	-1	15	1	-16	3	1.2
CC(C)C(CCN1C(=O)CCC1=O)C1CCOC(C)(C)C1 (stereo not given)	9	13	0.9	1	-1	1
O=C1C2CC=C(Cl)CC2C(=O)N1CC1Cc2ccccc2CO1 (stereo not given)	14	0	0.9	14	-5	0.9
Cc1ccc(S(=O)(=O)c2ccc(Cl)cc2)cc1S(=O)(=O)N1CCOCC1	69*	19	0.3	79*	2	0.2
COC(=O)c1ccc(C(C(=O)NCc2ccccc2)N(Cc2cccs2)C(=O)c2cnccn2)cc1 (stereo not given)	32	11	0.7	7	-8	0.9
COc1ccc(-c2nc(-c3ccc(Br)o3)no2)cc1OC	41	13	0.6	-9	-2	1.1
N#CC(c1ccccn1)(c1ncc(C(F)(F)F)cc1Cl)N1CCOCC1 (stereo not given)	17	-7	0.8	10	-9	0.9
Cc1ccccc1N(CC(=O)NCC1CCCO1)C(=O)C1(C)CC(=O)N=C2C=CC=CN21 (stereo not given)	-4	3	1	-8	-5	1.1
O=C(CCN1CCC(c2ccccc2)C1)c1ccc2c(c1)OCCO2 (stereo not given)	-30	15	1.3	-5	4	1.1
CCOC(=O)c1ccc(NC(=O)CSc2nnc(C)n2-c2ccccc2)cc1	16	0	0.8	8	18	0.9
Cn1c(N/N=C/c2cccs2)cc(=O)n(C)c1=O	24	35*	0.8	-32	1	1.3
O=C(c1cccc(Br)c1)N1CCN(C(=O)N2CCCCC2)CC1	61*	4	0.4	77*	4	0.2
Cc1ccc(NC(=O)COC(=O)c2ccn(C)n2)cc1	35	2	0.7	79*	-7	0.2
Cc1ccc(SCCC(=O)N2CCCC2)cc1	49	-1	0.5	90*	-9	0.1
COc1ccc(S(=O)(=O)N(CC(=O)N2CCN(C)CC2)c2ccccc2)cc1OC	-21	11	1.2	-5	-11	1.1
SMILES	CYP2C9 inhib	PostGolgi ctrl	CYP2C9 activ	CYP2C19 inhib	PostGolgi yeast	CYP2C19 activ
CCN(CC)c1ccc(C2C(C(=O)OCCOC)=C(C)NC3=C2C(=O)CC(C)(C)C3)cc1 (stereo not given)	19	-5	0.8	30	6	0.7
COc1ccc(N2CCN(CC(=O)Nc3ccc(-n4cnnn4)cc3)CC2)cc1	/	8	/	/	-2	/
N#Cc1c(-c2ccc3c(c2)OCO3)ccn2nc(-c3cccc(C(F)(F)F)c3)nc12	10	11	0.9	38	6	0.6
CCN(CC)C(=O)CSc1nnc(-c2cc3ccccc3cc2O)n1CC	-4	0	1	-9	-8	1.1
CCCCNC(=O)c1onc(CSc2cccc(OCC)c2)c1C(=O)O	92*	-8	0.1	28	4	0.7
CCC(COC(=O)Nc1cccc(C)c1C)NC(=O)OCC(C)C (stereo not given)	50	-9	0.5	96*	-11	0
Cn1ncc(C#N)c1/N=C/N(Cc1ccccc1)Cc1ccccc1	99*	35*	0	95*	2	0
O=C(N1CCOCC1)C(F)(F)C(F)(F)C(F)(F)C(F)(F)C(=O)N1CCOCC1	-5	2	1.1	1	-5	1
COc1ccc(C(=O)/C=C(\C)NCc2ccc3c(c2)OCO3)cc1	26	12	0.7	24	2	0.8
Cc1ccc(-c2nn(CC(=O)NCCN3CCOCC3)c(=O)c3ccccc23)cc1	-9	-1	1.1	-13	-4	1.1
CCOC(=O)CN(C(=O)CNC(=O)c1cccs1)C(C(=O)NC1CCCC1)c1cccnc1 (stereo not given)	12	1	0.9	17	-5	0.8
Cc1coc(C)c1C(=O)CC1(O)C(=O)Nc2cc(Cl)cc(Cl)c21 (stereo not given)	50	8	0.5	59*	7	0.4
O=C(c1ccc(CNc2c(N3CCCC3)c(=O)c2=O)cc1)N1CCc2ccccc2C1	50*	1	0.5	35	7	0.6
Cc1ccc(S(=O)(=O)O)c(C)c1N1CCCC1=O	-11	12	1.1	-12	-8	1.1
Cn1nnnc1SCCOc1ccc(C#N)cc1	-5	2	1	62*	-6	0.4
CCCCCNc1nc2ccccc2nc1NS(=O)(=O)c1cccs1	68*	24	0.3	4	6	1
O=C(C1CCN(S(=O)(=O)N2CCC3(CC2)OCCO3)CC1)N1CCC(Cc2ccccc2)CC1	76*	13	0.2	58*	7	0.4
COCCCn1c(SCC(=O)NC2CCCCC2)nnc1-c1ccncc1	-7	4	1.1	38	-6	0.6
O=C(O)CCc1ccc(-c2ccccc2)n1CC(=O)O	17	3	0.8	12	-5	0.9
Clc1ccccc1C(c1nnnn1Cc1ccco1)N1CCN(Cc2ccco2)CC1 (stereo not given)	17	-5	0.8	96*	-3	0
COCCOC(=O)C1=C(C)NC2=C(C(=O)CC(C)(C)C2)C1c1ccc2c(c1)OCO2 (stereo not given)	82*	-3	0.2	90*	8	0.1
O=C(COc1ncnc2sccc12)N1CCc2ccccc2C1	31	-1	0.7	59*	4	0.4
O=C(O)CC(c1ccccc1)c1ccccc1	52*	-1	0.5	-5	4	1.1
CC(C)NC(=O)c1ccccc1-c1nc(-c2ccccc2Cl)no1	79*	8	0.2	17	-3	0.8
O=C(CCn1nc(-c2ccccc2)ccc1=O)N1CCN(c2ccccn2)CC1	10	-4	0.9	13	30	0.9

Screens from PubChem.
